ST2 inh – inhibitors of human ST2 (IL1RL1) binding to IL-33; Q01638; AlphaLISA ST2-Fc/biotin-IL-33 interaction, 1 h; inhibition, % for hits at 17 µM; 2.3% of 78,000 active; AID 1259354; in the data active = inhibition above about 30%
Target sequence (Q01638 whole entry, looked up): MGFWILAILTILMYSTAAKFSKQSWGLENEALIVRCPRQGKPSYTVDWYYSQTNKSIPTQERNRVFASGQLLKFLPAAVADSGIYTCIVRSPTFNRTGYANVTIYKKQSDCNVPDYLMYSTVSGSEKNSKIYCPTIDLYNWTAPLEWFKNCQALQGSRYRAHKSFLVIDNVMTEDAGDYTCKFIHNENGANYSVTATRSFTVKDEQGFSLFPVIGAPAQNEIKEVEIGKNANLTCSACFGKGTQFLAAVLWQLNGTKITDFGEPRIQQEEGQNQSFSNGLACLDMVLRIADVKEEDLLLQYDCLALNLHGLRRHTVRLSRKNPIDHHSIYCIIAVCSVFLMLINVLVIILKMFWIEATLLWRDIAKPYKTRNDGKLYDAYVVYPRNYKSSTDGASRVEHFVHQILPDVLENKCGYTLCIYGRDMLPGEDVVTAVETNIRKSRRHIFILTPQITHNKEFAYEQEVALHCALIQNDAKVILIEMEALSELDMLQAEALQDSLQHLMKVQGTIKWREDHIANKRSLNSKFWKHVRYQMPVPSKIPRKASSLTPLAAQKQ
Each line names hits and unclear results; the compound was inactive in the other large screens. Shown is part of a subset that was picked to be rich in hits.

Cc1cc(/C=C(\C#N)C(=O)Nc2ccccc2)c(C)n1-c1ccc(F)cc1	none
COc1ccc([N+](=O)[O-])cc1NC(=O)COc1ccc(C)cc1Br	none
OC1CCCN(c2ccnc(N3CCC(O)(Cc4ccccc4)CC3)n2)C1 (centres undefined)	none
O=C1OC(C(=O)Nc2ccc(Cl)cc2)Cc2ccccc21 (centres undefined)	none
Cc1ccc(N=Cc2cc(Br)cc(Cl)c2O)c(O)c1	none
Oc1ccc(-c2nc3cnccn3c2Nc2ccccc2)cc1	none
C/C=C/c1ccc(OCc2ccccc2)c(OC)c1	none
N#Cc1ccc([N+](=O)[O-])cc1C#N	none
CSC1=NCCN1C(=O)c1ccc(Br)cc1	none
CCc1nc(NC(=O)NCc2cccc(SC)c2)nn1C	none
Cc1cccn(CC(=O)c2ccc(-c3ccccc3)cc2)c1=N	none
CCN(CCN1CCOCC1)C(=O)c1nc2ccccc2[nH]1	none
Cc1ccc(N=Cc2cc(Cl)cc([N+](=O)[O-])c2O)c(O)c1	ST2 inh 35%
O=C1OC(c2ccc(-c3ccccc3)cc2)=N/C1=C\c1ccccc1	none
CN(C)c1ccc(C(=O)N[C@H]2C[C@@H](c3nc(-c4cccnc4)no3)N(C)C2)cc1	ST2 inh 58.0%
COc1cc2c(cc1OC)C(C(=O)NC1CCCCCC1)C1c3ccccc3CCN1C2=O (centres undefined)	none
COc1cc(CN2CCN(c3ccccc3C)CC2)cc([N+](=O)[O-])c1O	ST2 inh 89%
CN(CCO)c1ccc(-c2nc(Cc3ccc(F)cc3)no2)cn1	none
Cc1cccc(C(=O)N2C(C)CCCC2C)c1 (centres undefined)	none
O=C(CC(c1ccccc1)c1ccccc1F)NCCc1cnc[nH]1 (centres undefined)	none
CCc1ccc(C(=O)NC(C(=O)O)C(C)C)cc1 (centres undefined)	none
CCOC(=O)CSc1nc2c(c(C3CC=CCC3)c1C#N)CCC2 (centres undefined)	none
O=C(CN1C(=O)S/C(=C/c2ccccc2)C1=O)Nc1ccccc1Cl	none
CCc1cc2c(=O)c(-c3ccc4c(c3)OCCO4)coc2cc1OC(C)C	none
CCN1C(=O)CC(C(=O)Nc2ccccc2OC)SC1=Nc1cccc(C(F)(F)F)c1 (centres undefined)	none
Cc1csc(=Nc2ccccc2)n1-c1ccccc1	ST2 inh 32%
COc1cc(C=Nc2c(-c3ccco3)nc3ccc(Cl)cn23)ccc1O	ST2 inh 43%
COc1cccc(/C=C2/SC(=Nc3ccccc3)NC2=O)c1	none
COc1cc(/C=C2/C=C(c3ccccc3)OC2=O)cc(OC)c1OC	ST2 inh 61.0%
CC(C)Cc1n[nH]c(Cn2nc(Cc3ccccc3)c3ccccc3c2=O)n1	none
CCOC(=O)C1(Cc2ccc(F)cc2)CCCN(C(=O)c2ccc3c(c2)OCO3)C1 (centres undefined)	none
COc1ccc(C2NC(=O)c3c(sc4c3CCN(C)C4)N2)c(O)c1 (centres undefined)	none
CC(=O)N1N=C(C2=C(c3ccccc3)C3C=C(Br)C=CC3NC2=O)CC1c1ccco1 (centres undefined)	none
Cc1nn(C)c(Cl)c1S(=O)(=O)N1C[C@H]2CC=CC[C@H]2C1	none
CSc1nc2ccc3nc(NC(=O)c4cccc(Cl)c4)sc3c2s1	none
COc1ccc(C(=O)Nc2cc(OC)cc(OC)c2)cc1	none
Cc1occc1C(=O)Nc1ccc(CC(=O)O)cc1	none
COc1ccc(C=Nc2ccc3[nH]c(=O)[nH]c3c2)cc1OC	none
Cc1ccc(C(=O)N[C@@H]2C=C(C(=O)NCCC(N)=O)C[C@@H](O)[C@@H]2O)cc1	none
COc1cc(C=C2C(=O)OC(C)(C)OC2=O)cc(Cl)c1O	none
COc1cccc(NC(=O)/C(C#N)=C\c2cn(Cc3ccccc3)c3ccccc23)c1	ST2 inh 35%
c1cnc(-c2cc(NCc3cccnc3)nc3[nH]ccc23)nc1	ST2 inh 35%
COc1ccc2c(C)c(C(=O)O)oc2c1	none
CCCOc1ccc(NC(=O)c2ccc(OC)cc2)cc1	none
CC(=O)Nc1ccccc1-c1ccc(C)o1	none
Cc1ccc(-c2csc(NC(=O)c3cc(=O)c4ccccc4o3)n2)c(C)c1	none
CC1CCCCC1NC(=O)c1ccc(NC(=O)C2CCCO2)cc1 (centres undefined)	none
COCCNC(=O)[C@@H](C)C1CC[C@@]2(C)CC[C@H](NC(=O)c3ccncc3)[C@@H](C)[C@@H]2[C@H]1O (some centres undefined)	none
CCN1C(C(=O)c2ccccc2)=C(Nc2ccccc2C)c2ccccc2S1(=O)=O	ST2 inh 31%
c1cncc(-c2noc(-c3ccc4c(c3)OCO4)n2)c1	none
CCNc1ccc(N)c(C)c1C	ST2 inh 79%

Screening data from PubChem BioAssay.
